Nrf2 ARE act = activators of Nrf2 (ARE) signaling. AREc32 ARE-luciferase reporter (MCF7-derived line), luminescence, 24 h. Potency, µM (titrated, usually from 46.1 µM), for the others: at the top dose activation, usual class: activators. hit rate 0.31% among 410,000. AID 624171; also: potency is read from the fitted curve at half-maximal effect; % of control where 0% means no effect; nearly all actives have a fitted effect of over 65% in size
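Luciferase luminescence (Steady-Glo, 30 min at room temperature) served as the read-out of ARE activation in AREc32 cells treated with compounds for 24 hr at 37 deg C.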
ELG1 DNA repair = inhibitors of ELG1-dependent DNA repair in HEK293T cells; HEK293T ELG1-luciferase reporter, luminescence, 16 h; DNA damage induced by 5-fluorouridine; Potency, µM (highest dose often 46.1 µM), for inactives: at the highest dose activity change, negative = inhibition, most hits filed as inhibitors; hit rate 2.3% among 330,000; AID 504467; also: potency is read from the fitted curve at half-maximal effect; % is scaled to controls: 0 for no effect and ±100 for the full control effect; nearly all actives have a fitted effect of over 55% in size
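Reporter activity after DNA damage by 5-fluorouridine is monitored. Compound-treated cells incubate 16 hr at 37 °C, then ONE-Glo is added for 30 min before luminescence reading.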
BRCA1 expr act = increases BRCA1 expression. MCF7-BRCA1-FFLuc reporter, luminescence, 48 h; response scale: scaled: vehicle 0%, 10 µM genistein 100%. hit rate 1.1% among 380,000. AID 624202. Potency, µM (top dose mostly 46.1 µM), without a hit: top-dose activation, actives largely listed as activators; also: potency is read from the fitted curve at half-maximal effect; nearly all actives have a fitted effect of over 80% in size
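MCF7-BRCA1-FFLuc, 2000 cells/well; 2 h attach, 37 °C/5% CO2; compound 48 h; luciferase substrate 15 min; luminescence end-point. Norm. to genistein 10 microM max activation and DMSO; concentration-response curves fitted.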
IL-2 act = activates IL-2 in a cell-based reporter assay; IL-2 activation reporter assay, cell-based qHTS; stimulated with anti-CD3/CD4/CD28 beads; in transgenic mouse T cells; activation, % (series mostly up to about 46 µM); hit rate 0.065% among 360,000; AID 652025; in the data active = activation above about 50%; inconclusive = mostly about 30% to 49%; also: 0% is about no effect
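Unstimulated transgenic mouse T cells; 60-min compound exposure; bead-based TCR/CD4/CD28 stimulation; 18 h culture, 37 degrees C; dual fluorescence (EGFP, DsRed) plate cytometry.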
* marks the source's active call; other numbers are inactive results; u = inconclusive; x = not tested or not shown. This is a sample that favours compounds with a hit; in the whole collection about 3.1% have one here. Unless noted, calls follow the shape of the dose curve; as a rule, active = well fitted curve in the direction sought with a large enough effect; inconclusive = small, poorly fitted or top-dose-only effect, or another doubt; inactive = no such curve, though single readings can be large; an effect the other way counts as inactive or inconclusive.

SMILES	Nrf2 ARE act	ELG1 DNA repair	BRCA1 expr act	IL-2 act
CC(C)(C)OC(=O)N1CCC(c2c(C(=O)N3CCN(c4ccccc4F)CC3)cnn2-c2ccccc2Cl)CC1	0%	x	x	x
Cc1ccc(S(=O)(=O)/N=C(\CCl)N2CCOCC2)cc1	u	15µM*	-74%	1
CC(=O)c1ccccc1OCC(O)CN1CCN(CCN2C(=O)c3cccc4cccc(c34)C2=O)CC1 (configuration not stated)	21%	u	-20%	-4
CCOc1ccc(Nc2nc(NCc3ccco3)nc(N)c2[N+](=O)[O-])cc1	-1%	24%	-13%	1
O=c1nc(N/N=C/c2c[nH]c3ccccc23)cn[nH]1	1%	u	u	-2
CC1(C)Cc2nc3oc4c(N(CCO)Cc5ccccc5)ncnc4c3cc2CO1	1%	18µM*	-37%	-1
O=C(N/N=C/c1cc(Cl)ccc1O)c1ccncc1	-1%	15µM*	-73%	-4
CCOC(=O)c1c(C)c(-c2ccccc2)n(CC(=O)Nc2cc(C)ccc2OC)c1C	0%	x	21%	x
COc1ccccc1CNC(=O)CSc1ncc(S(=O)(=O)c2ccc(C)c(Cl)c2)c(=O)[nH]1	-1%	x	5%	x
O=C(CN1C(=O)CCc2cc(S(=O)(=O)N3CCOCC3)ccc21)NCc1ccc(F)cc1	0%	x	1%	x
COC(=O)c1oc(-c2ccccc2)nc1C	13µM*	7%	-26%	0
Nc1nc(CN2CCN(c3ccccc3)CC2)nc(N2CCCc3ccccc32)n1	-1%	4%	-15%	-3
COc1ccc(N2CCN(C(=O)CSc3nnc4n3C(C)(C)Cc3ccccc3-4)CC2)cc1	0%	21µM*	-42%	-2
CS(=O)(=O)c1ccc2nc(NC(=O)c3cc(-c4ccccc4)nn3-c3ccccc3)sc2c1	0%	7.3µM*	-12%	-5
COc1ccc(-c2cc(C(=O)Nc3c(C)nn(Cc4ccccc4Cl)c3C)no2)cc1OC	3%	23µM*	-33%	-3
COc1ccc(CCN2C(=O)C3C4C=CC(C5CC45)C3C2=O)cc1OC (configuration not stated)	-1%	-2%	-4%	1
COc1cc(NC(=O)c2cccs2)c(OC)cc1NC(=O)CCC(=O)Nc1ccc2ncccc2c1	0%	15µM*	-33%	0
O=C(c1ccccc1)c1c2c(cc3sc4ccccc4[n+]13)-c1cccc3cccc-2c13	3%	18µM*	-74%	2
Clc1ccccc1/C=C/c1nc(-c2cccnc2)no1	30%	u	u	-3
O=C(c1ccc(Cn2c(=S)[nH]c3ccccc3c2=O)cc1)N1CCN(c2ccccn2)CC1	0%	10µM*	-45%	-3
Nc1ccccc1C=C1Cc2ccccc2C1=O	2.8µM*	x	u	0
O=C(c1ccoc1)N1CCN(c2cc(-c3cccnc3)nc3cc(-c4cccc(Cl)c4)nn23)CC1	0%	x	-68%	-1
CCc1cn(C2CC(O)C(CO)O2)c(=O)[nH]c1=O (configuration not stated)	0%	u	-33%	0
CSc1nc(N)nc(SCC(=O)Nc2ccc(Cl)cc2)c1C#N	17%	-3%	3%	-1
Cc1ccccc1-n1nc(C(=O)c2cccs2)cc(-c2nc3ccccc3[nH]2)c1=N	6%	13µM*	-72%	8
SMILES	Nrf2 ARE act	ELG1 DNA repair	BRCA1 expr act	IL-2 act
COc1ccc(CCCc2nnc(SCC(=O)Nc3ccc(F)cc3)o2)cc1C	-1%	x	x	x
CCN1C(=O)C(=O)N(CC(=O)c2cc(C)n(C3CC3)c2C)C1=O	0%	u	u	1
CC(=O)Nc1nc2ccccc2n1Cc1ccc(Cl)cc1	1%	13µM*	-4%	1
Cc1c(Cl)cccc1Nc1nc(N)nc(CSc2ncccn2)n1	4%	u	10µM*	0
Cc1ccc(NC(=O)C2CCN(S(=O)(=O)c3ccc4c(c3)NC(=O)C(C)S4)CC2)cc1Cl (configuration not stated)	0%	13µM*	0%	0
Cc1ccc(SCc2nc3ccccc3n2CC(=O)Nc2ccc(Cl)cc2)cc1	0%	7.3µM*	-48%	-4
O=C(CN1CCN(c2ccc(O)cc2)CC1)Nc1ccc2c(c1)OCCCO2	3%	18µM*	-2%	2
COc1ccc(NC(=O)c2ccco2)cc1NC(=O)C(C)(C)Oc1ccc(Cl)cc1	10%	x	x	x
COc1ccc(-c2cnnn2-c2ccc(NC(=O)/C=C/c3ccc(OC)c(OC)c3)cc2)cc1	1%	5.8µM*	-1%	-1
CC(C)(CC(=O)OCC(=O)Nc1ccc(F)c(Cl)c1)CC1=NS(=O)(=O)c2ccccc2N1	4%	x	-37%	x
CCSc1nnc(-c2cccc(S(=O)(=O)N(CC)CC)c2)n1Cc1ccccc1	0%	23µM*	-40%	6
O=C(CSc1nnnn1Cc1ccccc1)c1ccccc1	2%	u	13µM*	-2
CCOc1ccc(C(=O)Nc2cc(-c3ccccc3)no2)cc1	6%	x	x	x
CC(C)Oc1ccc(S(=O)(=O)N2CCOCC2)cc1NC(=O)C1=NN(c2ccccc2)C(=O)CC1	-1%	10µM*	-63%	-3
O=C(Nc1nnc(C(F)(F)F)s1)c1ccc(Br)s1	4%	u	-11%	-3
Cc1cc(C)c(Cn2c3ccccc3c3cnn(CC(=O)N4CCCCCC4)c(=O)c32)c(C)c1	-1%	x	x	x
COc1ccccc1C(=O)OCc1c(-c2ccccc2)ncc2ccccc12	6%	16µM*	-11%	0
CC(=O)c1cnc2c(-c3cccc(Br)c3)cnn2c1C	2%	u	8.9µM*	0
CC(C)(C)c1nnc(N/N=C/c2ccccc2O)n(N)c1=O	0%	21µM*	-86%	1
NCCCN(Cc1ccccc1)c1ccc(Br)cn1	x	x	2%	x
O=C(N/N=C/c1cccnc1)c1ccc(CN2c3cccc4cccc(c34)S2(=O)=O)cc1	3%	23µM*	-38%	-2
N/C(=N\OC(=O)COc1ccccc1)c1cccnc1	5%	-16%	-20%	1
Cc1ccc(CSc2nnc(-c3ccc(NC(=O)CCc4ccccc4)cc3)n2C)cc1	x	x	24%	x
C=CCSc1nncn1/N=C/c1ccc(OC)cc1	1%	u	2.2µM*	-1
CC(=O)c1cccc(NC(=O)Nc2ccc3c(c2)N(C)C(=O)CS3)c1	0%	13µM*	-3%	2
CCCOc1ccc(/C=N/NC(=O)CSCc2ccc([N+](=O)[O-])cc2)cc1OCC	2%	23µM*	-17%	-4
CN(CC(=O)Nc1ccccc1Br)C(=O)c1cc(Cl)nc2ccccc12	-1%	-1%	-7%	0
COc1cccc(Nc2nc(C(N)C3CCCCC3)cs2)n1 (configuration not stated)	-3%	x	0%	-1
CCCN(C(=O)c1sc2nc3n(c(=O)c2c1C)CCCC3)c1ccccc1C	-1%	x	x	x

Assay outcomes deposited in PubChem by National Center for Advancing Translational Sciences (NCATS).
